Data on eight compounds can be found in PubChem BioAssay.

A short description of test [1]: compound effects on lung adenocarcinoma cell viability – A549, calcein-AM fluorescence, 48 h, basal, profiling panel (AID 1162). Further: test concentration not given here. Particulars: higher = more signal.
The nature of test [2]: compound effects on differentiated 3T3-L1 adipocyte viability – cell-based, 3T3-L1 adipocytes, calcein-AM fluorescence, 48 h, basal, profiling panel (AID 1163). Further: test concentration not given here. The settings on record: 3T3-L1 adipocytes viability, higher = more signal.
A short description of test [3]: compound effects on hepatocellular carcinoma cell viability – HepG2, calcein-AM fluorescence, 48 h, basal, profiling panel (AID 1164). Further: test concentration not given here. Particulars: higher = more signal.
Test [4] can be described thus: compound effects on multiple myeloma cell viability – MM1S, calcein-AM fluorescence, 48 h, basal, profiling panel (AID 1165).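 Further: viability of MM1S multiple myeloma cells under basal unstimulated conditions; test concentration not given here.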 The settings on record: higher = more signal.
Test [5] can be described thus: calcein-AM signal in unstimulated myeloma cells – cell-based, calcein-AM fluorescence, 48 h, PK04 Diversity Set, profiling panel (AID 1166).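 Further: cells grown under basal conditions without added stimulus; test concentration not given here.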 Particulars: RPMI8226 myeloma viability, higher = more signal.
The nature of test [6]: JC-1 mitochondrial signal, unstimulated HepG2 cells – cell-based, JC-1 fluorescence, 24 h, 100 nL compound, profiling panel (AID 1167). Further: test concentration not given here. The settings on record: HepG2 mitochondrial potential, higher = more signal.
Test [7] can be described thus: JC-1 mitochondrial signal, unstimulated adipocytes – cell-based, JC-1 fluorescence, 3T3-L1 adipocytes, 24 h, 100 nL compound, profiling panel (AID 1168). Further: test concentration not given here. Particulars: JC-1 mitochondrial fluorescence, higher = more signal, called active from +8 up or from −8 down.
The nature of test [8]: JC-1 mitochondrial signal, unstimulated myeloma cells – cell-based, JC-1 fluorescence, RPMI8226, 24 h, 100 nL compound, profiling panel (AID 1169). Further: test concentration not given here. Particulars: JC-1 mitochondrial potential fluorescence, higher = more signal.
Test [9] is described as follows: JC-1 mitochondrial signal, unstimulated MM1S myeloma – cell-based, JC-1 fluorescence, 24 h, 100 nL compound, profiling panel (AID 1170). Further: test concentration not given here. Particulars: MM1S mitochondrial potential, higher = more signal.
Test [10] can be described thus: resazurin metabolic signal in A549 cells – cell-based, resazurin fluorescence, 24 h, PK04 Diversity Set, profiling panel (AID 1171). Further: test concentration not given here. The settings on record: A549 viability, higher = more signal, called active from +8 up or from −8 down. On the technique in general: Alamar Blue is a resazurin reagent that responds to reducing activity.
Test [11] can be described thus: resazurin metabolic signal in HepG2 cells – cell-based, resazurin fluorescence, 24 h, PK04 Diversity Set, profiling panel (AID 1172). Further: test concentration not given here. Particulars: HepG2 viability, higher = more signal.
The nature of test [12]: budding yeast growth changes without added modifier – OD600, strain BY4716, 24 h, basal condition, primary screen (AID 1173). Particulars: S. cerevisiae BY4716 growth, OD600, 24 h; higher = more signal, called active from +8 up or from −8 down.
A short description of test [13]: viability profiling in MM1S myeloma cells – cell-based, resazurin fluorescence, basal, 24 h, PK04 Diversity Set, profiling panel (AID 1174). Further: test concentration not given here. The settings on record: higher = more signal, called active from +8 up or from −8 down.
The target of test [14] is Dihydroorotate dehydrogenase (quinone), mitochondrial (Plasmodium falciparum (isolate 3D7)) (UniProt Q08210). Briefly: inhibition of P. falciparum DHODH – biochemical, C-terminal His tag, absorbance 600 nm, primary screen (AID 1175).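 Further: recombinant parasite enzyme with a five histidine tag at its C terminus; test concentration not given here.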 The settings on record: PfDHODH enzyme, DCIP absorbance 600 nm; higher = more signal, called active from +8 up or from −8 down.
Test [15] in a line: inhibition of PAO1 biofilm formation – strain PAO1, LB-PBS medium, absorbance 600 nm, primary screen (AID 1176). Further: test concentration not given here. The settings on record: P. aeruginosa PAO1 growth/biofilm, A600, 12 h; higher = more signal.
Test [16] is described as follows: growth modulation of vineyard yeast isolate – strain RM11-1a, OD600, basal, 24 h, primary screen (AID 1177).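 Further: cultures grown under basal conditions with no added stressor; test concentration not given here.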 The settings on record: S. cerevisiae RM11-1a growth, OD600, 24 h; higher = more signal, called active from +8 up or from −8 down.
Test [17] in a line: growth of efflux-deficient E. coli DRC39 – strain DRC39, OD650, 24 h, E. coli filamentation inducers, primary screen (AID 1178).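 Further: growth measured as culture turbidity by optical density at 650 nm; test concentration not given here.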 The settings on record: E. coli DRC39 acrAB, higher = more signal, called active from +8 up or from −8 down.
Test [18] is described as follows: growth of efflux-deficient E. coli DRC39 – strain DRC39, OD650, 48 h, E. coli filamentation inducers, primary screen (AID 1179).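 Further: screen aims at cell division blockers that make cells filament.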 Particulars: E. coli DRC39 delta-acrAB growth, higher = more signal, called active from +8 up or from −8 down.
The nature of test [19]: viability profiling in RPMI8226 myeloma cells – cell-based, resazurin fluorescence, basal, 24 h, PK04 Diversity Set, profiling panel (AID 1180).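 Further: RPMI8826 multiple myeloma cell line at 5000 cells per well; test concentration not given here.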 The settings on record: higher = more signal.
Test [20] concerns the target E3 ubiquitin-protein ligase XIAP (Homo sapiens) (UniProt P98170). Description: small molecules binding XIAP protein – biophysical, small-molecule microarray, fluorescence 635 nm, primary screen (AID 1181).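 Further: score merges 667 nm emission and signal to noise over triplicate slides.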 The settings on record: higher = more signal.

Activity calls are given as the source filed them. Unless noted, how the calls were made is not given here.

Chain of Dihydroorotate dehydrogenase (quinone), mitochondrial (Plasmodium falciparum (isolate 3D7)) (Q08210 whole entry, looked up): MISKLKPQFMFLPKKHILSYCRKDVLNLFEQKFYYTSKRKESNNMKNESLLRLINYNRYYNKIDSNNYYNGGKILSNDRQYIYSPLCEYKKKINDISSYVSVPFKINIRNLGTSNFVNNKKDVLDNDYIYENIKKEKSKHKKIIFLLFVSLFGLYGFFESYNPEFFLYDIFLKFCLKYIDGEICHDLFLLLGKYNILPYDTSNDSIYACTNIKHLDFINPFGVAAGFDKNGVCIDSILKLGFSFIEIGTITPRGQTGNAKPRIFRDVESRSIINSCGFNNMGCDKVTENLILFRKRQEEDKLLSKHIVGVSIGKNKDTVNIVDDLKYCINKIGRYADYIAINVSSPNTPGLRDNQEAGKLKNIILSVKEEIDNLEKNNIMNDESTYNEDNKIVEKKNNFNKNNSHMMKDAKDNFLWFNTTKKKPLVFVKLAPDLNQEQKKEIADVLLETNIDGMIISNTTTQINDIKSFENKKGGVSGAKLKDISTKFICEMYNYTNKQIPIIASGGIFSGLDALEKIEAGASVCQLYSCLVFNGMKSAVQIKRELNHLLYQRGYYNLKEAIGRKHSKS
Chain of E3 ubiquitin-protein ligase XIAP (Homo sapiens) (P98170 whole entry, looked up): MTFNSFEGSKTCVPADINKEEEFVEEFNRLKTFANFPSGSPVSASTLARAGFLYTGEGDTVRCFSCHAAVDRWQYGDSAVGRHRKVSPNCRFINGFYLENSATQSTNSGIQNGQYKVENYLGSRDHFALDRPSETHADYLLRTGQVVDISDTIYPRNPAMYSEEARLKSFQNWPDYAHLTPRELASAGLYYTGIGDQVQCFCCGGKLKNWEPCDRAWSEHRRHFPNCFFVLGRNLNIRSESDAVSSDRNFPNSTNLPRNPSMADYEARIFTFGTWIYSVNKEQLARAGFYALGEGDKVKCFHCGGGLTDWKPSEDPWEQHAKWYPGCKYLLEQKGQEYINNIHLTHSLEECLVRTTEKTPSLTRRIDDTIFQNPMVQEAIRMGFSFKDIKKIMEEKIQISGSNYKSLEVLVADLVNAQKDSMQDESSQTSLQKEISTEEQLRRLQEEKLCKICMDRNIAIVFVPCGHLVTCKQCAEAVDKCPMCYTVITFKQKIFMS

Consider `NCCCCCCNC(=O)[C@@H]1C[C@@H]2C(=O)NCC(=O)N2[C@@H]1c1ccc(O)cc1`, for which the z-score is -1.17 in test [1]; 0.544 in [2]; -1.07 in test [3]; 0.307 in [4]; 0.0172 in test [5]; -0.479 in test [6]. In addition, the z-score is 0.172 (inactive) in [7]; -0.796 in test [8]; -0.365 in test [9]; -0.368 (inactive) in test [10]; -0.45 in test [11]; 0.333 (inactive) in test [12]. For the same compound, the z-score in [13] was 1.02 (inactive); in [15], 0.696 (inactive); in test [16], 0.681 (inactive); in test [17], -0.0366 (inactive); in [18], -0.697 (inactive); in test [19] it was 0.08. Besides, the results for the composite z-score in test [14] and in test [20] were 0.99 (inactive) and 0.0761, respectively.

As for `CCCC[C@H]1OB(O)C[C@H]2C1=C(COC)Cn1c(=O)n(-c3ccccc3)c(=O)n12`, the z-score is 0.0913 in test [1]; -0.21 in test [2]; -0.136 in test [3]; -1.16 in test [4]; -0.657 in test [5]; 0.0213 in test [6]. For the same compound, the z-score in test [7] is -0.199 (inactive); in [8], 0.454; in test [9], -0.73; in [10], 0.921 (inactive); in test [11], -0.248; in test [12], -0.607 (inactive). Further, the z-score was -0.228 (inactive) in test [13]; 0.0937 (inactive) in [15]; 0.523 (inactive) in test [16]; 0.451 (inactive) in test [17]; 0.452 (inactive) in test [18]; -0.214 in test [19]. Further, the composite z-score is -0.485 (inactive) in test [14] and -0.053 in test [20].

With `O=C(c1ccccc1)N1C(=O)[C@@]2(Cc3ccccc31)N=C(c1ccc(OCCCO)cc1)O[C@H]2c1ccccc1`, the z-score in test [1] is -1.31; in test [2], 0.668; in test [3] it was -1.58; in test [4] it was -3.54; in test [5], -4.36; in test [6], 0.157. Besides, the z-score was 0.479 (inactive) in test [7]; -1.19 in test [8]; -2.17 in [9]; -1.62 (inactive) in test [10]; -1.01 in test [11]; -0.123 (inactive) in test [12]. Further, the z-score in test [13] is -2.94 (inactive); in test [15] it was 0.702 (inactive); in test [16], 0.655 (inactive); in test [17] it was -0.399 (inactive); in test [18], -0.239 (inactive); in test [19], -3.43. Also, the composite z-score in test [14] is -0.138 (inactive); in test [20] it was 0.327.

On to `C=CCOC(=O)[C@H]1[C@@H]2C(=O)O[C@@H](c3ccccc3)[C@@H](c3ccccc3)N2[C@@H](c2ccc(OCCOC(=O)[C@H]3C[C@H]4C(=O)N[C@@H](CCCC[N+](C)(C)C)C(=O)N4[C@H]3c3ccc(O)cc3)cc2)[C@]12C(=O)Nc1ccc(I)cc12`, for which the z-score was 0.191 in test [1]; -0.113 in test [2]; 0.837 in test [3]; -0.233 in [4]; -0.661 in [5]; 0.239 in [6]. In addition, the z-score in test [7] is -0.672 (inactive); in test [8], 0.0674; in test [9], 0.17; in [10] it was -0.0807 (inactive); in test [11], -0.427; in test [12] it was -0.154 (inactive). For the same compound, the z-score in test [13] is -0.13 (inactive); in test [15], -0.379 (inactive); in test [16] it was 0.0102 (inactive); in test [17], -0.873 (inactive); in [18], -0.473 (inactive); in [19] it was -0.078. Also, the composite z-score in [14] is -0.24 (inactive); in [20], 2.28.

Turning to `C=C(COC)C(=O)CC[C@@H](OC(C)=O)c1ccc(CO)o1`, the z-score in test [1] is -0.97; in test [2] it was 0.186; in test [3], 0.473; in test [4], -0.0988; in test [5], -0.355; in [6], -0.799. The z-score in [7] was 0.195 (inactive); in test [8], -0.548; in test [9], -0.066; in [10], 0.188 (inactive); in [11], -0.173; in test [12], 0.227 (inactive). The z-score in [13] was 0.145 (inactive); in test [15], 0.838 (inactive); in test [16] it was -1.23 (inactive); in test [17] it was -0.216 (inactive); in test [18] it was -0.107 (inactive); in test [19] it was 0.0972. The composite z-score in test [14] was -3.24 (inactive); in [20], 0.383.

Regarding `CCOC(=O)C[C@H]1[C@H](OC(=O)c2ccccc2-c2ccccc2)[C@@H](NC(=O)CC(C)C)c2cc(OCCCO)ccc2N1C(=O)Cc1ccc(OC)cc1`, the z-score in test [1] is 0.412; in test [2], 0.417; in test [3], 0.612; in test [4] it was -1.52; in [5], -0.884; in [6], 1.4. In addition, the z-score in test [7] is 0.652 (inactive); in [8] it was -0.0827; in test [9], 0.32; in test [10], 1.34 (inactive); in test [11], -0.211; in test [12], -0.184 (inactive). Further, the z-score was 0.0683 (inactive) in [13]; -0.165 (inactive) in test [15]; -0.0992 (inactive) in [16]; -0.234 (inactive) in test [17]; -0.488 (inactive) in test [18]; 0.456 in [19]. The composite z-score in test [14] is 0.712 (inactive); in test [20], -0.135.

Turning to `COc1cc2c(cc1OC)CN(C(=O)[C@H]1[C@@H]3C(=O)O[C@@H](c4ccccc4)[C@@H](c4ccccc4)N3[C@@H](c3ccc(O)cc3)[C@]13C(=O)Nc1ccccc13)CC2`, the z-score in [1] was -0.214; in test [2], -0.843; in test [3], 0.394; in test [4], -0.723; in test [5] it was -1.47; in test [6], -1.2. The z-score in test [7] was 0.977 (inactive); in [8], -0.542; in test [9], -0.594; in test [10], -0.0574 (inactive); in test [11], -0.102; in [12], 0.744 (inactive). The z-score in test [13] is -0.426 (inactive); in [15], 1.67 (inactive); in [16] it was 1.07 (inactive); in test [17], 0.188 (inactive); in [18] it was -0.144 (inactive); in [19], 0.0788. The composite z-score in test [14] was 0.806 (inactive); in test [20] it was 0.188.

On to `CCCC[C@@H]1C[C@H]1[C@@H](NC(=O)c1ccccc1)c1ccc(C(=O)OC)cc1`, for which the z-score in test [1] is -0.992; in test [2], -0.334; in test [3], -0.197; in test [4], -1.2; in [5], -2.68; in [6] it was -2.55. The z-score was -1.18 (inactive) in test [7]; 0.461 in [8]; -1.12 in [9]; 0.571 (inactive) in test [10]; -0.186 in test [11]; -1.61 (inactive) in test [12]. Also, the z-score in test [13] is -0.892 (inactive); in [15], 0.771 (inactive); in [16] it was -0.75 (inactive); in test [17], -0.986 (inactive); in [18], -0.885 (inactive); in test [19] it was 0.0845. Further, the composite z-score in test [14] was -0.265 (inactive); in test [20], -0.0143.
